PubChem BioAssay (NCI)
This is part of a sample that, as a whole, favours compounds with a hit. Of some 83,000 tested, about 20% had one in any assay.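 Interpretation: 100, growth as untreated; towards 0, rising growth inhibition; 0, no net growth; 0 to -100, cell death. Compounds scoring below 10 were considered active.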 Values without a mark were called inactive. Activity calls are given as the source filed them.

Columns and labels:
Assay in all cases: NCI-60 one-dose screen, 48 h (100 = growth as untreated, 0 = no growth, -100 = all killed)
Conditions in all cases: 10 µM unless noted
[1] = test system: SR leukemia
[2] = test system: RPMI-8226 leukemia
[3] = test system: OVCAR-8 ovarian
[4] = test system: OVCAR-5 ovarian
[5] = test system: OVCAR-4 ovarian
[6] = test system: SK-OV-3 ovarian
[7] = test system: IGROV1 ovarian
[8] = test system: OVCAR-3 ovarian
[9] = test system: HS 578T breast
[10] = test system: NCI/ADR-RES ovarian
[11] = test system: T-47D breast
[12] = test system: BT-549 breast
[13] = test system: MDA-MB-435 melanoma
[14] = test system: SW-620 colon
[15] = test system: MCF7 breast
[16] = test system: HCT-116 colon
[17] = test system: HCC-2998 colon
[18] = test system: KM12 colon

Row | Compound | growth [1] | growth [2] | growth [3] [%] | growth [4] | growth [5] [%] | growth [6] | growth [7] [%] | growth [8] | growth [9] | growth [10] | growth [11] | growth [12] | growth [13] | growth [14] | growth [15] | growth [16] | growth [17] | growth [18]
1 | O=C(Nc1ccc(Oc2cccc(F)c2)c(Cl)c1)c1cnccn1 | 20.8% | 18% | 37.5 | 56.6% | 44.5 | 86% | 40.5 | -17.8% (active) | 27.8% | 9.06% (active) | 38.3% | 59.9% | -21.2% (active) | 22.7% | 17.5% | 32% | 56.2% | 30.3%
2 | COc1ccc(C2=NN(C=O)C(c3ccc(Oc4nc5c(c(=O)n(C)c(=O)n5C)n4C)c(OC)c3)C2)cc1 (stereo not given) | 83.9% | 79.6% | 85.2 | 96.6% | 72.3 | 114% | 87.7 | 101% | 89.6% | 63.4% | 75.5% | 96.9% | 61.2% | 104% | 77.1% | 83% | 82.3% | 87.5%
3 | CC(C)=CCC[C@](C)(O)C1CC[C@]2(C)[C@@H]1CC[C@@H]1[C@@]3(C)CC/C(=N\OCCC#N)C(C)(C)[C@@H]3CC[C@]12C (stereo not given in full) | 61.6% | 36% | 85.1 | 99.1% | 79.9 | 84.3% | 97.4 | 93.2% | 92.9% | 97.7% | 52.6% | 102% | 87.7% | 78.8% | 63.2% | 66.2% | 84.5% | 84.7%
4 | O=C1NC(=O)C(=Cc2cc(-c3ccc(Cl)cc3)n(-c3ccccc3)n2)C(=O)N1 | 93.7% | 92.1% | 101 | 91.5% | 103 | 105% | 93.1 | 111% | 95.5% | 107% | 93.6% | 83.9% | 94.5% | 96.7% | 93.2% | 94% | 110% | 102%
5 | CCOc1ccc(N2C(=O)CCSC2=S)cc1 | 116% | 104% | 104 | 107% | 109 | 101% | 99.1 | 114% | 105% | 105% | 104% | 108% | 98% | 104% | 100% | 112% | 104% | 107%
6 | CN1CCN(CC(=O)N(C)c2ccc(N=C(c3ccccc3)c3c(O)[nH]c4ccc([N+](=O)[O-])cc34)cc2)CC1 | 19.4% | 82.7% | 79.6 | 122% | 57.7 | 14.4% | 49.3 | 73.6% | 18.2% | 90.8% | 89.7% | 64.4% | 23.5% | 48.4% | 21.9% | 24% | 78.7% | 13.1%
7 | N#Cc1c(-c2ccc(Cl)cc2)nc(NN=Cc2cccc(Cl)c2)nc1N1CCOCC1 | 8.74% (active) | 65.1% | 96.7 | 103% | 94.3 | 111% | 75.2 | 87.4% | 96.6% | 89.2% | 76.6% | 93.6% | 92% | 53.3% | 85.9% | 70.8% | 105% | 84%
8 | COc1cc(/C=N/NC(=O)c2ccc3nc(-c4ccc(Cl)cc4)[nH]c3c2)cc(OC)c1OC | 45.7% | 19.9% | 60.5 | 172% | 102 | 87.8% | 68.4 | 61.6% | 48.3% | 106% | 15.9% | 70.7% | 64% | 78.7% | 12.1% | 36.2% | 80% | 61.8%
9 | CCOC(=O)C1=C(c2ccccc2)N=C2SC=C(c3cccc([N+](=O)[O-])c3)N2C1c1ccc(O)cc1 (stereo not given) | 109% | 98% | 97.9 | 100% | 106 | 102% | 95.5 | 101% | 102% | 99.3% | 93.5% | 95.1% | 101% | 97.6% | 95.1% | 100% | 101% | 99.7%
10 | N#C/C(Sc1nc2sc3c(c2c(=O)n1Cc1ccccc1)CCCC3)=C1/SC=C(c2ccc(Cl)cc2)N1c1ccccc1 | 25.4% | 68.3% | 61.6 | 83.7% | 93.5 | 88.6% | 38.2 | 112% | 75.2% | 83.5% | 91.5% | 101% | 109% | 89.9% | 82.5% | 83.5% | 87.2% | 95.8%
11 | C=CCNc1nc(O)c(/C=C2\C=Nc3ncccc32)s1 | -9.51% (active) | 42.7% | 10.7 | 5.27% (active) | 34.7 | -7% (active) | 17 | -7.02% (active) | -15% (active) | 42.1% | -8.68% (active) | -29.5% (active) | 21.1% | 7.39% (active) | 3.5% (active) | 6.31% (active) | 44.6% | 7.86% (active)
12 | Cn1ncc(CC(=O)O)c1-n1nnc2cc(Cl)ccc2c1=O | 87.6% | 106% | 99.6 | 98.1% | 94.6 | 111% | 103 | 114% | 91.5% | 101% | 102% | 102% | 92.7% | 103% | 110% | 99.5% | 107% | 102%
13 | C=C(C)[C@@H]1CC[C@]2(C#N)CC[C@]3(C)[C@H](CC[C@@H]4[C@@]5(C)CCCNC(C)(C)[C@@H]5CC[C@]43C)[C@@H]12 | -26% (active) | -18.6% (active) | 82.7 | 88.6% | 72.4 | 118% | 46.4 | 70.1% | 91.8% | 88.3% | 78.8% | 96.1% | 44.2% | 2.83% (active) | 20% | 41.6% | -40.2% (active) | 41%
14 | CC(C)CCc1nc2ccc(NCc3ccc(OCCN4CCC(C)CC4)cc3)cc2[nH]1 | 14.2% | 68.6% | 96.6 | 95% | 80.6 | 102% | 79.3 | 71.9% | 84.3% | 97% | 97% | 77.1% | 89.2% | 89.3% | 62.3% | 65.1% | 42.7% | 87.6%
15 | O=C(Nc1cccc(Cn2c(=O)[nH]c3ccc(Oc4ncccn4)cc3c2=O)c1)c1cccc(Cl)c1 | 35.9% | 35.1% | 58.4 | 86.2% | 30.5 | 82.5% | 62.4 | 67.6% | 73.7% | 77.5% | 20.6% | 43.8% | 42.5% | 83.3% | 40.2% | 52.6% | 84.6% | 55%
